# Measurements reported in article PMC7819943, “Rice protein-binding microarrays: a tool to detect cis-acting elements near promoter regions in rice”.
# The full ranking holds about 68,000 sequences; the median of “fluorescence intensity (a.u.)” is about 9,100, and the highest 2% start at about 16,000. The sample as a whole holds a higher share of the highest values than the screen did.
# Biological target: OsWRKY34 (Oryza sativa, UniProt Q0JBA9 1-250)
# Experiment: protein-binding microarray (RPBM); PBS, 2% BSA, 51.3 ng/ul salmon testes DNA, 50 uM zinc acetate, 200 nM TF, 25 C, 1 h; high values mean tight binding
# Details: protein: recombinant; tags: N-terminal polyhistidine and DsRed monomer fusion (pET32a); label: CyDye5-dUTP incorporated in the synthesized complementary strand; 3' TTTTT single-stranded linker to array surface; dsDNA, one strand shown
# Method in brief: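 Transcription factors were made in E. coli BL21-CodonPlus as N-terminal fusions to a polyhistidine tag and DsRed, then purified on Ni–NTA. After primer extension with Cy5-dUTP and blocking with 2% BSA, a custom Agilent array was exposed for 1 h at 25 °C to 200 nM protein in PBS, 2% BSA, salmon testes DNA and 50 µM zinc acetate. Washed arrays were scanned on an Axon 4000B, and the binding signal is per-feature fluorescence intensity in arbitrary units.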
# Sequence of OsWRKY34 (Q0JBA9 entry or part of it): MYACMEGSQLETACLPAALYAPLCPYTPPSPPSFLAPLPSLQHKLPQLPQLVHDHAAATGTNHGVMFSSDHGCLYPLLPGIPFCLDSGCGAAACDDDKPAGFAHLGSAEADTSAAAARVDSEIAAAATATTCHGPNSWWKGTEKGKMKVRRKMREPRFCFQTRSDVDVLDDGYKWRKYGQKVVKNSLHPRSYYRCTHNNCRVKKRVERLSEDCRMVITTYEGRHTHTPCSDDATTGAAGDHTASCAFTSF
row,Sequence,binding signal
1,ACTCTTGGTATGTTCTGCTTAGATACACTGTGTTGCTTGCCGGAGTCACCTAGTGCAG,9380 fluorescence intensity (a.u.)
2,GGGATTTGGTGGCTGCTCGCCTCTCGCGTTTCTTTTGCTGCGGAGTCACCTAGTGCAG,10200 fluorescence intensity (a.u.)
3,TTGTGTATTGGTGCTGTCGGTGCATGGGTGGTGGTTTTTTCGGAGTCACCTAGTGCAG,20700 fluorescence intensity (a.u.)
4,CGTTGACTTTTTAAAATATATTTGACCGTTCGTCTTATTCCGGAGTCACCTAGTGCAG,24100 fluorescence intensity (a.u.)
5,GATTGATTATCCTTTTCTTAAACTATTTTCCTGTTTTTCACGGAGTCACCTAGTGCAG,13200 fluorescence intensity (a.u.)
6,TATGTGTTTTTTGCCGATTAAATTATTACGGGATATATAACGGAGTCACCTAGTGCAG,9680 fluorescence intensity (a.u.)
7,GGATACTGCACAGCCCTTGATCACAATACAGTGCATTTCTCGGAGTCACCTAGTGCAG,9450 fluorescence intensity (a.u.)
8,GGGCGGAGAGTTGGGGTTTGGGTTGGTGGCGGTGGGCCGGCGGAGTCACCTAGTGCAG,14800 fluorescence intensity (a.u.)
9,CATCGGATATTGTATTATGGTGTTGTATGGGTTGTTCGGGCGGAGTCACCTAGTGCAG,14000 fluorescence intensity (a.u.)
10,AGAGGGATGGGTGTGGGCAGCGGTGGGCGGTAAGGCACCACGGAGTCACCTAGTGCAG,9360 fluorescence intensity (a.u.)
11,GGGAAATTGGGTAATTAATTAATTATGTGAAAGGGGTGGGCGGAGTCACCTAGTGCAG,12800 fluorescence intensity (a.u.)
12,ACAACTGACTTACCCTTTCTGACTTGCAGATCAATTTGTCCGGAGTCACCTAGTGCAG,9050 fluorescence intensity (a.u.)
13,CTCTGAATGGCCTTGTCACCCTTTTTATTCATTCATGCTCCGGAGTCACCTAGTGCAG,9200 fluorescence intensity (a.u.)
14,TATTTTTAAAAAAGTCAACGGCGTCTTGTGGGATGGAGGGCGGAGTCACCTAGTGCAG,21300 fluorescence intensity (a.u.)
15,TTTCCCTGATCCTTTTCCTAACCCAGTGGCAGGCATCTTTCGGAGTCACCTAGTGCAG,9990 fluorescence intensity (a.u.)
16,CGGTGGGGAGGCCGGGAGGGAGGAGGAGAGAAGAGGAGTGCGGAGTCACCTAGTGCAG,9450 fluorescence intensity (a.u.)
17,TTTTTGTGTGTGTGCTGTGTTCTTGGGTTTCTTGGCAATGCGGAGTCACCTAGTGCAG,8650 fluorescence intensity (a.u.)
18,TTCCCCTTGCTCTTGCATTTGCTGCCGCTCTTCGCCTCTTCGGAGTCACCTAGTGCAG,9270 fluorescence intensity (a.u.)
19,ATTATGCATTTATTTTATTTGAAACTTTAATGCTTTTTTTCGGAGTCACCTAGTGCAG,8110 fluorescence intensity (a.u.)
20,CCTGGTTGGTTTGGCTCGCACGTGGCGCGTCGTCCTACGCCGGAGTCACCTAGTGCAG,9870 fluorescence intensity (a.u.)
21,AATCTAACGGGTGGGTCTCATGTATTGATGAGGAAGAAGACGGAGTCACCTAGTGCAG,20800 fluorescence intensity (a.u.)

row,Sequence,binding signal
1,TTCTTCACCGTTTTGTTTTCTCTGCGCCTCAAATTTCCTTCGGAGTCACCTAGTGCAG,12000 fluorescence intensity (a.u.)
2,TATTTGGTTTTGTAGGGGTTGGTTTGGGAAAATTGGAAAGCGGAGTCACCTAGTGCAG,16400 fluorescence intensity (a.u.)
3,TCCGGTTGTTTGCCGTGGCACTTCCTTTCTCCCTATTGGCCGGAGTCACCTAGTGCAG,8260 fluorescence intensity (a.u.)
4,GCTATCTCCATCGTCTCTTTCCTTGACCACAGCGGCAATGCGGAGTCACCTAGTGCAG,9860 fluorescence intensity (a.u.)
5,TTTTCATTGTGTTGTAGCCAACAGCCACATTGTTTTCTTTCGGAGTCACCTAGTGCAG,8080 fluorescence intensity (a.u.)
6,CGTTTTTGTGTCTTTCATTTGAGGAGGAACTGCGATTCTTCGGAGTCACCTAGTGCAG,9400 fluorescence intensity (a.u.)
7,GAGTTTTCCGTGTGGAGGGTGTGGATTTTTTCGTGTGTTCCGGAGTCACCTAGTGCAG,15500 fluorescence intensity (a.u.)
8,TTCCTCTACATTCTACGTCCGGTTGGATTTTGCATGCGATCGGAGTCACCTAGTGCAG,8640 fluorescence intensity (a.u.)
9,CGACTTGTTGCCTCAAACAATTCCTGGTTATAAAACACCACGGAGTCACCTAGTGCAG,35500 fluorescence intensity (a.u.)
10,CGTTTCAAAATGTTTGACACCGTTGACTTTTTAGTACATGCGGAGTCACCTAGTGCAG,35900 fluorescence intensity (a.u.)
11,TTTTAATGTATGACGCCGTTGACTTTTTATACGTTTGACCCGGAGTCACCTAGTGCAG,32200 fluorescence intensity (a.u.)
12,TTAGTTGTTACCTTTGTCTCCTTCGTTGATCCATTGAAAGCGGAGTCACCTAGTGCAG,10500 fluorescence intensity (a.u.)
13,CTATATATAAACGAGCACATCTCGTCGTCCCTCGCCATTCCGGAGTCACCTAGTGCAG,10400 fluorescence intensity (a.u.)
14,TCTTCGGTTTACTTATGTCCTGGCTGGTTGGGAGGGGACACGGAGTCACCTAGTGCAG,19100 fluorescence intensity (a.u.)
15,CATATGTTTACACCCAAATTTGGCACCTAGGATTAAAATACGGAGTCACCTAGTGCAG,8350 fluorescence intensity (a.u.)
16,CGGTAGGCGTACGTGGAGACCGGTGGAATTCGTCAAAACCCGGAGTCACCTAGTGCAG,55000 fluorescence intensity (a.u.)
17,TTGAAGTTTTTGGCAGGGGTTAGTTTCGAAATAAGTTTTCCGGAGTCACCTAGTGCAG,8480 fluorescence intensity (a.u.)
18,CCCTCCCTGGCCGTCGTGCCCGCCGCTGCTCGCCTTCGGCCGGAGTCACCTAGTGCAG,10100 fluorescence intensity (a.u.)
19,ATCACAATAGTAACTATACTCTACAATCCATGGTTTCTTACGGAGTCACCTAGTGCAG,8960 fluorescence intensity (a.u.)
20,GTTTGACACCGTGGACTTTTTTAAATATGTTTGACCATTCCGGAGTCACCTAGTGCAG,11800 fluorescence intensity (a.u.)
21,TGACACCGTTGACTTTTTTGTCTAAAGTTTAACCATTCGTCGGAGTCACCTAGTGCAG,32400 fluorescence intensity (a.u.)

row,Sequence,binding signal
1,ATGCTTGCCTTCTTCTTATTCTCCTTCCCTATGGTCTTCTCGGAGTCACCTAGTGCAG,8770 fluorescence intensity (a.u.)
2,GGCTGGTTTGGTTGGTTGAGAATACCTTTTCTTTTTCCTTCGGAGTCACCTAGTGCAG,29100 fluorescence intensity (a.u.)
3,GCTAGGGTTTTTGGGTTCACTTTGAGGCTGTTTGGTTGGTCGGAGTCACCTAGTGCAG,15100 fluorescence intensity (a.u.)
4,ATTCTCAAAATCGAATTTGTTTTTATATTTCCCTTACTGTCGGAGTCACCTAGTGCAG,14700 fluorescence intensity (a.u.)
5,CACAATAGACCACCCGAAACCACATCTTCAACACTTCAATCGGAGTCACCTAGTGCAG,8530 fluorescence intensity (a.u.)
6,CTTTTTTTTAATGTATTGATGCTTCTTTTCTAGTTTGTACCGGAGTCACCTAGTGCAG,9060 fluorescence intensity (a.u.)
7,CACTCTCTCTCGCTGTCTTTCTCTCCTTCCATTTCATTTCCGGAGTCACCTAGTGCAG,8250 fluorescence intensity (a.u.)
8,GTACTATGTATTGTCCCATCGTTGTATAGGTTGGTTTTTTCGGAGTCACCTAGTGCAG,8240 fluorescence intensity (a.u.)
9,TTTGACACCGTTGACTTTTTTAAACATGTTTAACTGTTCGCGGAGTCACCTAGTGCAG,33900 fluorescence intensity (a.u.)
10,TCTGCATGATTCCTTGGTTTCTTTTTTTACACATTTACTTCGGAGTCACCTAGTGCAG,10500 fluorescence intensity (a.u.)
11,ATGGTGGGTCTTTTGCTTCTATCTTCTTCTATGCATGAAACGGAGTCACCTAGTGCAG,10400 fluorescence intensity (a.u.)
12,ATGCGGATCTGAGTGGTGGTGGTGGTGGACTGGTGGTTGCCGGAGTCACCTAGTGCAG,11000 fluorescence intensity (a.u.)
13,TTATTATGGTTATATTGTACTAATTCATTGTCCAGGTTTTCGGAGTCACCTAGTGCAG,8430 fluorescence intensity (a.u.)
14,CTGCACCTAAAGCCTTTCAGAAAACTTTTCACCCTGTCAACGGAGTCACCTAGTGCAG,8740 fluorescence intensity (a.u.)
15,ACATCCCCGACCCGCCCCGCCTCACCGGTCATTCGCAGCCCGGAGTCACCTAGTGCAG,9440 fluorescence intensity (a.u.)
16,AACCCGTTCACACACATTGTCAGGGACCAGCTCATTACTTCGGAGTCACCTAGTGCAG,10400 fluorescence intensity (a.u.)
17,TTAGCAAAAACATATCCTTTCTTGCCACACTACTAAGCCACGGAGTCACCTAGTGCAG,8160 fluorescence intensity (a.u.)
18,ATATCTCATACTATCTCTCTTCCGTCGTTCCGTGTTGGCCCGGAGTCACCTAGTGCAG,10900 fluorescence intensity (a.u.)
19,CATTACCGCCACCTTCGATGCCGCCGCCTGCCGCTACCCGCGGAGTCACCTAGTGCAG,8580 fluorescence intensity (a.u.)
20,CTTCTAAACATAGCTTCCACAATCGTCTCCGGGCCCTTCTCGGAGTCACCTAGTGCAG,8320 fluorescence intensity (a.u.)
